“And” between values parts separate entries of the source, which are not always exact repeats. Identical values can stand only once. The panel holds about 83,000 compounds, 20% with a hit somewhere; the sample as a whole holds those more often.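 In brief: 96-well plates, 48 h treatment, single concentration, percent growth endpoint.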 Some compounds were tested as several samples or in several runs, with calls that do not always agree. The source made the active and inactive calls. The calls were made as follows: active = growth percent below 10; inactive = the rest.
Key:
Assay in all cases: NCI-60 one-dose screen, 48 h (100 = growth as untreated, 0 = no growth, -100 = all killed)
Details in all cases: 10 µM
NCI-H23 lung = tested on: NCI-H23 lung
NCI-H522 lung = tested on: NCI-H522 lung
MDA-MB-231 breast = tested on: MDA-MB-231 breast
M14 melanoma = tested on: M14 melanoma
SK-MEL-5 melanoma = tested on: SK-MEL-5 melanoma
UACC-62 melanoma = tested on: UACC-62 melanoma
LOX IMVI melanoma = tested on: LOX IMVI melanoma
MOLT-4 leukemia = tested on: MOLT-4 leukemia
SR leukemia = tested on: SR leukemia
OVCAR-8 ovarian = tested on: OVCAR-8 ovarian
OVCAR-5 ovarian = tested on: OVCAR-5 ovarian
OVCAR-4 ovarian = tested on: OVCAR-4 ovarian
SK-OV-3 ovarian = tested on: SK-OV-3 ovarian
IGROV1 ovarian = tested on: IGROV1 ovarian
HS 578T breast = tested on: HS 578T breast
T-47D breast = tested on: T-47D breast
SW-620 colon = tested on: SW-620 colon
MCF7 breast = tested on: MCF7 breast
HCT-116 colon = tested on: HCT-116 colon
KM12 colon = tested on: KM12 colon

Measured: growth

CC1=C2C(=O)[C@](C)(CO)C=C2C(=O)[C@](C)(O)C12CC2
active: NCI-H23 lung -14.8% | NCI-H522 lung -34.7% | UACC-62 melanoma 7.31% | LOX IMVI melanoma -25.9% | T-47D breast 6.69% | SW-620 colon 9.68% | MCF7 breast 1.34% | HCT-116 colon 5.03%
inactive: MDA-MB-231 breast 24.6% | M14 melanoma 22.3% | SK-MEL-5 melanoma 24.2% | MOLT-4 leukemia 27.3% | SR leukemia 12.8% | OVCAR-8 ovarian 33% | OVCAR-5 ovarian 10.2% | OVCAR-4 ovarian 44.4% | SK-OV-3 ovarian 24.2% | IGROV1 ovarian 18.9% | HS 578T breast 80.4% | KM12 colon 31.9%

NC1CCc2cc(O)c(O)cc2C1 (stereo not given)
inactive: NCI-H23 lung 91.8% | NCI-H522 lung 92.3% | MDA-MB-231 breast 101% | M14 melanoma 83.5% | SK-MEL-5 melanoma 87.4% | UACC-62 melanoma 99.4% | LOX IMVI melanoma 70.9% | MOLT-4 leukemia 66% | OVCAR-8 ovarian 101% | OVCAR-5 ovarian 91.4% | OVCAR-4 ovarian 98.7% | SK-OV-3 ovarian 104% | IGROV1 ovarian 97.9% | HS 578T breast 100% | T-47D breast 88.9% | SW-620 colon 93.1% | MCF7 breast 63.6% | HCT-116 colon 58.1% | KM12 colon 97.5%
active: SR leukemia -24.1%

COc1cc(C)c(-c2ccc(OC)c(=O)cc2C)c(OC)c1OC
inactive: NCI-H23 lung 22.3% and 106% | MDA-MB-231 breast 18.3% and 99.8% | SK-MEL-5 melanoma 21.7% and 99.7% | UACC-62 melanoma 30.8% and 86.1% | LOX IMVI melanoma 18% and 106% | MOLT-4 leukemia 12.3% and 102% | OVCAR-5 ovarian 24.6% and 98.9% | OVCAR-4 ovarian 70.9% and 96.9% | SK-OV-3 ovarian 32.4% and 102% | IGROV1 ovarian 27.2% and 103% | T-47D breast 61% and 137% | SW-620 colon 19.6% and 104% | MCF7 breast 14.8% and 91.5% | HCT-116 colon 11.9% and 102%
4.63% (active) and 101% (inactive): M14 melanoma
6.94% (active) and 109% (inactive): KM12 colon
1.63% (active) and 109% (inactive): HS 578T breast
5.3% (active) and 100% (inactive): OVCAR-8 ovarian
9.85% (active) and 89.4% (inactive): SR leukemia
-11.4% (active) and 98.2% (inactive): NCI-H522 lung

From PubChem BioAssay (NCI)
